Reference: PubChem BioAssay (NCATS)
Results filed as inconclusive are left out. Active and inactive are the calls of the source. Calls come from the whole dose curve; as a rule, active = well fitted inhibition curve with a large enough effect; inconclusive = small, poorly fitted or top-dose-only effect; inactive = no such curve, though single readings can be large or run the other way. Numbered stars: 1 amine (or outer) side, 2 acyl side, 3 side chain; on linkers, the order of the positions; unused ones are H or OH. Bridge positions count the residues as written; N and C are the ends. Square brackets hold non-standard residues; d marks the D form. Peptide text beside a SMILES is read from it. * marks the point of attachment. ξ: configuration not given here. ΔAla(Z-3-ureido) = NC(=O)N/C=C(\N)C(=O)O; ξDab(CH2SO3H) = NC(CCNCS(=O)(=O)O)C(=O)O; X2 = NC1=NC(O)CC(C(N[*:1])C(=O)[*:2])N1; Heptanoyl(6-Me) = CC(C)CCCCC(=O)*; ξβ3hOrn = NCCCC(N)CC(=O)*; Orn = NCCC[CH](N)C(=O)O; Dab = NCC[CH](N)C(=O)O; Dap = NC[CH](N)C(=O)O

Experiment: S16 Schwann cell PMP22 intronic element firefly luciferase assay (AID 624032); note: nearly all actives have a fitted effect of over 30% in size
Conditions: S16 rat Schwann cells, PMP22 element FLuc, 24 h; series mostly up to 57.5 µM
Source text: Charcot-Marie-Tooth-Association [CMTA]
National Center for Advancing Translational Sciences [NCATS]
Charcot-Marie-Tooth (CMT) disease was first characterized by Jean-Martin Charcot and Pierre Marie in France and, independently, by Howard Henry Tooth in England in 1886. CMT is one of the most common inherited neurological diseases, affecting approximately 1 in 2,500 Americans. […] The most prevalent type of CMT is known as CMT1A and caused by a duplication of the PMP22 gene which leads to over-expression of this protein. PMP22 is a glycosylated intrinsic membrane protein accounting for 2-5% of the myelin protein content, and its over-expression results in demyelination and subsequently axonal loss.
A pair of cellular transcription-based assays was developed in the S16 rat Schwann cell lines (Hai, M., et al., 2002) stably transfected with orthogonal reporters - firefly luciferase (Fluc) and beta-lactamase (beta-Lac) - whose expression is driven by an intronic regulatory element of the PMP22 gene (Jones, E.A., et al., 2011) to recapitulate endogenous expression of PMP22. The current assay employs Fluc to report on PMP22 expression. A comprehensive library of approved drugs, the NCGC Pharmaceutical Collection (Huang, R., et al., 2011), was screened in the cross-validating platform of the orthogonal reporter assays to identify drug modulators inhibitory towards PMP22 expression.
A set of counter-screens was devised to address non-specific activity of the library. An ATP-dependent CellTiter-Glo assay (developed by Promega Corp) was utilized to control cell viability. In addition, biochemical Fluc enzyme assay was performed to assess direct inhibition of the Fluc enzymatic activity.
Hai, M., Muja, N., DeVries, G.H., Quarles, R.H. and Patel, P.I. Comparative analysis of Schwann cell lines as model systems for myelin gene transcription studies. J Neurosci Res, 2002. 69(4): pp 497-508
Huang, R., Southall, N., Wang, Y., Yasgar A., Shinn P., Jadhav, A. , Nguyen, D.-T. and Austin, C.P., The NCGC pharmaceutical collection: a comprehensive resource of clinically approved drugs enabling repurposing and chemical genomics. Sci Transl Med, 2011. 3(80): p. 80ps16.
S16 Schwann cell PMP22 intronic element firefly luciferase assay
The FLuc-expressing S16 cells were seeded in white solid 1536-well plates at between 500-750 cells/4uL in DMEM medium containing 10% FBS, w/o phenol red. After overnight incubation at 37 degree Celsius/5% C02, 23 nL of compounds or DMSO were delivered to each well using a pin tool, followed by 24h-incubation at 37 degree Celsius/5% C02. Then 4 uL ONE-Glo luminescent substrate mix (Promega) was added to each well. Luminescence was measured on a ViewLux plate reader (Perkin Elmer). The % activity was determined by normalizing to the average readings of PTC124 (a positive control) - treated cells relative to DMSO-treated cells (0% Activity). The concentration-effect curves were then classified based on curve quality (r2), response magnitude and degree of measured activity.
Potency is the fitted concentration of half-maximal effect.

Potency, active:
CC(C)CC1NC(=O)C(CCCN)NC(=O)C(C(C)C)NC(=O)C2CCCN2C(=O)C(Cc2ccccc2)NC(=O)C(CC(C)C)NC(=O)C(CCCN)NC(=O)C(C(C)C)NC(=O)C2CCCN2C(=O)C(Cc2ccccc2)NC1=O (stereo unspecified) (cyclo(FPV[Orn]LFPV[Orn]L); configuration not given here) 0.642 µM, CCOC(=O)C(CS)NCCN[C@@H](CS)C(=O)OCC (stereo partly specified) 10.2 µM

Potency, inactive:
CNCC(=O)NC(CCCN=C(N)N)C(=O)NC(C(=O)NC(Cc1ccc(O)cc1)C(=O)NC(C(=O)NC(Cc1cnc[nH]1)C(=O)N1CCCC1C(=O)NC(C)C(=O)O)C(C)C)C(C)C (stereo unspecified), CC(N)C(=O)NCC(=O)NC1CSSCC(C(=O)O)NC(=O)C(CO)NC(=O)C(C(C)O)NC(=O)C(Cc2ccccc2)NC(=O)C(C(C)O)NC(=O)C(CCCCN)NC(=O)C(Cc2c[nH]c3ccccc23)NC(=O)C(Cc2ccccc2)NC(=O)C(Cc2ccccc2)NC(=O)C(CC(N)=O)NC(=O)C(CCCCN)NC1=O (stereo unspecified), CCC1NC(=O)C(NC(=O)c2ncccc2O)C(C)OC(=O)C(c2ccccc2)NC(=O)C2CC(=O)CCN2C(=O)C(Cc2ccccc2)N(C)C(=O)C2CCCN2C1=O (stereo unspecified), NCCCC(N)CC(=O)NC1CNC(=O)C(C2CC(O)N=C(N)N2)NC(=O)/C(=C/NC(N)=O)NC(=O)C(CO)NC(=O)C(CO)NC1=O (stereo not drawn) (ξβ3hOrn-[Dap]SS[ΔAla(Z-3-ureido)][X2]; lactam 1-C; configuration not given here), CC1(C)C(/C=C/C=C/C=C/C=C2\N(CCCCS(=O)(=O)O)c3ccc4ccccc4c3C2(C)C)=[N+](CCCCS(=O)(=O)[O-])c2ccc3ccccc3c21, CC(=O)OCC1=C(C(=O)O)N2C(=O)C(NC(=O)Cc3ccccc3)C2SC1 (stereo unspecified), COc1ccc(-c2nc3ccc(C4=C(C)CC(=O)NN4)cc3[nH]2)cc1, CC(C)C(NC(=O)C(CC(=O)O)NC(=O)C(CCCCN)NC(=O)C(N)CCCN=C(N)N)C(=O)NC(Cc1ccc(O)cc1)C(=O)O (stereo unspecified) (H-RKDVY-OH; configuration not given here), O=C(O)c1ccccc1-c1c2cc(Br)c(=O)c(Br)c-2oc2c(Br)c(O)c(Br)cc12, CCC(Oc1ccccc1)C(=O)NC1C(=O)N2C1SC(C)(C)C2C(=O)O (stereo unspecified), CC(C)C[C@H](NC(=O)[C@@H](Cc1c[nH]c2ccccc12)NC(=O)[C@@H](Cc1ccc(O)cc1)NC(=O)[C@@H](CO)NC(=O)[C@@H](Cc1c[nH]c2ccccc12)NC(=O)C(Cc1cnc[nH]1)NC(=O)C1CCC(=O)N1)C(=O)N[C@@H](CCCN=C(N)N)C(=O)N1CCC[C@@H]1C(=O)NCC(N)=O (stereo partly specified), CC(=O)OCC(=O)[C@@]1(O)CCC2C3CCC4=CC(=O)CC[C@]4(C)C3=CC[C@@]21C (stereo partly specified), NC(=O)CCC1NC(=O)C(Cc2ccccc2)NC(=O)C(Cc2ccc(O)cc2)NC(=O)CCSSCC(C(=O)N2CCCC2C(=O)NC(CCCN=C(N)N)C(=O)NCC(N)=O)NC(=O)C(CC(N)=O)NC1=O (stereo unspecified), C=CC1=C(C(=O)O)N2C(=O)[C@@H](NC(=O)C(N=O)c3csc(N)n3)[C@H]2SC1 (stereo partly specified), Cn1cc(O)nc1NC(=O)Nc1cccc(Cl)c1, CC(C)CC(NC(=O)C(COC(C)(C)C)NC(=O)C(Cc1ccc(O)cc1)NC(=O)C(CO)NC(=O)C(Cc1c[nH]c2ccccc12)NC(=O)C(Cc1cnc[nH]1)NC(=O)C1CCC(=O)N1)C(=O)NC(CCCN=C(N)N)C(=O)N1CCCC1C(=O)NNC(N)=O (stereo unspecified), CCC(C)C1NC(=O)C(Cc2ccc(O)cc2)NC(=O)C(N)CSSCC(C(=O)N2CCCC2C(=O)NC(CC(C)C)C(=O)NCC(N)=O)NC(=O)C(CC(N)=O)NC(=O)C(CCC(N)=O)NC1=O (stereo unspecified), CCC(C)C1NC(=O)C(CCNCS(=O)(=O)O)NC(=O)C(NC(=O)C(CCNCS(=O)(=O)O)NC(=O)C(NC(=O)C(CCNCS(=O)(=O)O)NC(=O)CCCCC(C)C)C(C)O)CCNC(=O)C(C(C)O)NC(=O)C(CCNCS(=O)(=O)O)NC(=O)C(CCNCS(=O)(=O)O)NC(=O)C(C(C)CC)NC1=O (stereo unspecified) ({Heptanoyl(6-Me)}-[ξDab(CH2SO3H)]T[ξDab(CH2SO3H)][Dab][ξDab(CH2SO3H)]II[ξDab(CH2SO3H)][ξDab(CH2SO3H)]T; lactam 4-C; configuration not given here), O=C1/C(=C\c2cccs2)CCC/C1=C/c1cccs1
